Experimental data: PubChem BioAssay (Tox21)
Results filed as inconclusive are left out. The source made the active and inactive calls. Unless noted, the call rests on the fitted dose curve.

Experiments:
[1] = Nuclear factor erythroid 2-related factor 2/antioxidant responsive element (Nrf2/ARE) small molecule agonists: qHTS cell viability counter screen in human keratinocytes (AID 1919968; active means well fitted curve in the direction sought with a large enough effect in the repeat runs; an effect the other way counts as inactive or inconclusive; further: nearly all actives have a fitted effect of over 55% in size)
Procedure, shortened: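 Stably transfected HaCaT (KeratinoSens), 1,500/well. Test agents in DMSO were applied for 23 h, 37 C/5% CO2. CellTiter-Fluor was incubated 1 h before the fluorescence read.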

[2] = target: KiSS-1 receptor (Homo sapiens) (UniProt Q969F8); experiment: Human kisspeptin (KISS1R) small molecule agonists, calcium flux assay in KISS1R-HEK293 cells (AID 1920064; active means well fitted curve in the direction sought with a large enough effect in the repeat runs; an effect the other way counts as inactive or inconclusive)
Procedure, shortened: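 After overnight (18 h) culture at 37 C/5% CO2, human KISS1R-HEK293 cells received calcium dye for 1 h, then test compound; emission at 540 nm (excitation 480 nm) was tracked for 3 min.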

[3] = G protein-coupled receptor (GPCR) small molecule agonists, calcium flux assay: HEK293 wild type cell line counter screen (AID 1920065)
Procedure, shortened: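 Following 18 h incubation at 37 C/5% CO2, plates got calcium dye for 1 h; compounds, ATP or DMSO were then pinned in and fluorescence followed kinetically (480/540 nm).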

[4] = p53 small molecule agonists, cell-based qHTS assay with human liver microsomes (AID 1963577);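 further: p53 response element beta-lactamase reporter cells with liver microsomes plus NADPH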
Procedure, shortened: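 Metabolically competent format: test substances, human liver microsomes and NADPH (both 0.5 mg/mL final) incubated with p53RE-bla cells 16 h at 37 C. Beta-lactamase reporter signal then quantified by fluorescence.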

[5] = p53 small molecule agonists, cell-based qHTS assay with rat liver microsomes (AID 1963578)
Procedure, shortened: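 Each plate received p53RE-bla cells, then compound, then rat liver microsomes and NADPH (both 0.5 mg/mL final). Plates were held 16 h at 37 C, and beta-lactamase activity was detected with LiveBLAzer over 2 h.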

[6] = p53 small molecule agonists, cell-based qHTS assay with human liver microsomes: qHTS cell viability counter screen (AID 1963579); further: nearly all actives have a fitted effect of over 45% in size
Procedure, shortened: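 Tox21 library compounds, delivered from DMSO stocks, were tested on p53RE-bla cells together with 0.5 mg/mL human liver microsomes and 0.5 mg/mL NADPH (final) over 16 h at 37 C; CellTiter-Glo luminescence served as the cytotoxicity measure.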

[7] = p53 small molecule agonists, cell-based qHTS assay with rat liver microsomes: qHTS cell viability counter screen (AID 1963580); further: nearly all actives have a fitted effect of over 45% in size
Procedure, shortened: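 Cytotoxicity counter screen: intracellular ATP measured by CellTiter-Glo luminescence in the same wells as the beta-lactamase reporter read, on HCT-116 p53RE-bla cells exposed 16 h at 37 C to compounds with rat liver microsomes and NADPH, each 0.5 mg/mL final.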

[8] = p53 small molecule agonists, cell-based qHTS assay: qHTS cell viability counter screen (AID 1963581); further: nearly all actives have a fitted effect of over 45% in size
Procedure, shortened: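 qHTS counter screen: 16 h compound exposure at 37 C of p53RE-bla HCT-116 cells (4,000 per well, seeded 5 h prior), cell viability by ATP luminescence.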

[9] = p53 small molecule agonists, cell-based qHTS assay (AID 1963582; active means well fitted activation curve with a large enough effect in the signal ratio in the repeat runs, not every such curve was filed as active; the % refers to the signal ratio)
Procedure, shortened: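 Measured: fluorescence from cleaved LiveBLAzer substrate. System: p53RE-bla cells, 16 h compound treatment at 37 C, 2 h substrate step at room temperature.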

[10] = cAMP Responsive Elements (CRE) small molecule agonists, cell-based qHTS assay (AID 1963590)
Procedure, shortened: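 Test agents in DMSO were incubated 3 h at 37 C/5% CO2 with CRE-bla HEK 293T cells seeded 18 h earlier; LiveBLAzer B/G FRET substrate was added and read after 2 h at room temperature.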

[11] = cAMP Responsive Elements (CRE) small molecule antagonists, cell-based qHTS assay (AID 1963591; active means well fitted inhibition curve with a large enough effect in the signal ratio in the repeat runs, not every such curve was filed as active; the % refers to the signal ratio)
Procedure, shortened: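 Reporter line CRE-bla HEK 293T in dialyzed-FBS DMEM; cells preincubated 18 h, treated 3 h with compound plus NKH477 (0.25 uM final); LiveBLAzer FRET, 2 h RT.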

[12] = target: Beta-2 adrenergic receptor (Homo sapiens) (UniProt P07550); experiment: Adrenergic beta2 receptor (ADRB2) small molecule antagonists, cell-based qHTS assay (AID 1963592); further: series mostly up to about 92 µM; nearly all actives have a fitted effect of over 50% in size
Procedure, shortened: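 Assay format: CHO-ADRB2 cells, 18-20hr seeding at 37C/5% CO2, then compound plus 1nM isoproterenol agonist mix for 0.5hr RT. Homogeneous time-resolved fluorescence cAMP detection after 1hr, expressed as 665/615 nm ratio.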

[13] = target: Beta-2 adrenergic receptor (Homo sapiens) (UniProt P07550); experiment: Adrenergic beta2 receptor (ADRB2) small molecule agonists, cell-based qHTS assay (AID 1963593);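 further: CHO cells stably overexpressing human ADRB2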
Procedure, shortened: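 CHO cells stably over-expressing ADRB2 were plated overnight at 37C, then dosed with compounds plus a stimulation mix containing 100uM IBMX and 25uM Ro-20-1724 for 0.5hr at room temperature. cAMP was measured by HTRF competition, 1hr.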

[14] = target: D(2) dopamine receptor (Homo sapiens) (UniProt P14416); experiment: Dopamine D2 receptor (DRD2) small molecule agonists, cell-based qHTS assay (AID 1963594); further: nearly all actives have a fitted effect of over 35% in size
Procedure, shortened: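 HEK293 cells stably expressing human DRD2, pre-treated with PDE inhibitor Ro20-1724 (0.1 mM final) and compound 10 min at room temperature, then stimulated with NKH477 (200nM […]) for 30 min. cAMP read by HTRF (665/620 nm).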

[15] = target: D(2) dopamine receptor (Homo sapiens) (UniProt P14416); experiment: Dopamine D2 receptor (DRD2) small molecule antagonists, cell-based qHTS assay (AID 1963595; active means well fitted inhibition curve with a large enough effect in the signal ratio in the repeat runs, with a control signal flat; the % refers to the signal ratio)
Procedure, shortened: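 HEK293 cells stably expressing DRD2 were preincubated with 0.1 mM Ro20-1724, then with compound for 10 min at room temperature. Cells were stimulated with 200 nM NKH477 plus 12 nM quinpirole for 30 min, and cAMP was read by HTRF.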

[16] = target: 5-hydroxytryptamine receptor 2A (Homo sapiens) (UniProt P28223); experiment: 5-hydroxytryptamine receptor 2A (HTR2A) small molecule antagonists, cell-based qHTS assay (AID 1963586); further: nearly all actives have a fitted effect of over 45% in size
Procedure, shortened: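 CHO cells stably expressing human HTR2A were plated for 18 h at 37 C, then loaded with calcium dye for 1 h. Compounds were preincubated 5 min at room temperature before DOI (4 nM solution) was added. Kinetic fluorescence was read for 3 min.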

[17] = target: 5-hydroxytryptamine receptor 2A (Homo sapiens) (UniProt P28223); experiment: 5-hydroxytryptamine receptor 2A (HTR2A) small molecule agonists, cell-based qHTS assay (AID 1963587); further: nearly all actives have a fitted effect of over 30% in size
Procedure, shortened: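 CHO cells stably expressing human HTR2A, plated 18 h, loaded with calcium dye 1 h at 37 C. Agonist mode: compounds added and intracellular calcium fluorescence recorded kinetically for 2 min at 1 sec intervals.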

[18] = target: Muscarinic acetylcholine receptor M1 (Homo sapiens) (UniProt P11229); experiment: Cholinergic receptor muscarinic 1 (CHRM1) small molecule antagonists, cell-based qHTS assay (AID 1963588); further: nearly all actives have a fitted effect of over 40% in size
Procedure, shortened: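 Compounds were tested at 15 concentrations in three independent runs. Dye-loaded CHRM1-CHO cells were exposed 5 min at room temperature before stimulation by acetylcholine added at 50nM. Intracellular calcium was read kinetically on FDSS for 3 min.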

[19] = target: Muscarinic acetylcholine receptor M1 (Homo sapiens) (UniProt P11229); experiment: Cholinergic receptor muscarinic 1 (CHRM1) small molecule agonists, cell-based qHTS assay (AID 1963589); further: nearly all actives have a fitted effect of over 35% in size
Procedure, shortened: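 Kinetic fluorescence (1 s intervals) of calcium-sensitive dye in human M1 CHO cells after compound addition; cells pre-incubated 18 h at 37 C/5% CO2 and dye-loaded 1 h.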

Measured: Potency

Chain of Muscarinic acetylcholine receptor M1 (Homo sapiens) (P11229 whole entry, looked up): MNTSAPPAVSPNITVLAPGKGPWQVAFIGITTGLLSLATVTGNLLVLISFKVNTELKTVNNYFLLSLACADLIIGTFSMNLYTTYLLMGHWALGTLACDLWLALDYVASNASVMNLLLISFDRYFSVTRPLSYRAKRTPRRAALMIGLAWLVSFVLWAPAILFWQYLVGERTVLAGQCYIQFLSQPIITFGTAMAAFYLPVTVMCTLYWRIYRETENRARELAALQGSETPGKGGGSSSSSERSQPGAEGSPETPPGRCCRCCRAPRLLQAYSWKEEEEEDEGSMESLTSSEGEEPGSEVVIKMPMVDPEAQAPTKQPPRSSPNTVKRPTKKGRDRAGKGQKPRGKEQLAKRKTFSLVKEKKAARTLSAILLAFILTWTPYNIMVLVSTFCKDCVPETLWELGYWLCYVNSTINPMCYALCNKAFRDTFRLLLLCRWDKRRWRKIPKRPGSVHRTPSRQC
Chain of Beta-2 adrenergic receptor (Homo sapiens) (P07550 whole entry, looked up): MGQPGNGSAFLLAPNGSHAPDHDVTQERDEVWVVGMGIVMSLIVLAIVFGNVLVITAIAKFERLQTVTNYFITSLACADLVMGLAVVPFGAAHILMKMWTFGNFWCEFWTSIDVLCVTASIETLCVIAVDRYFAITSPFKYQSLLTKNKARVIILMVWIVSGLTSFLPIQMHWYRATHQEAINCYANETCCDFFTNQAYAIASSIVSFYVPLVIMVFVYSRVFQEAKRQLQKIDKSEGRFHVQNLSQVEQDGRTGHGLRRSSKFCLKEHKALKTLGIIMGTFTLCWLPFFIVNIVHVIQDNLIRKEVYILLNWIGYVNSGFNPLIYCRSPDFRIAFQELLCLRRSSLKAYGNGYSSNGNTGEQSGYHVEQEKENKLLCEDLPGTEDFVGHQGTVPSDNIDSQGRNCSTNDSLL
Chain of KiSS-1 receptor (Homo sapiens) (Q969F8 whole entry, looked up): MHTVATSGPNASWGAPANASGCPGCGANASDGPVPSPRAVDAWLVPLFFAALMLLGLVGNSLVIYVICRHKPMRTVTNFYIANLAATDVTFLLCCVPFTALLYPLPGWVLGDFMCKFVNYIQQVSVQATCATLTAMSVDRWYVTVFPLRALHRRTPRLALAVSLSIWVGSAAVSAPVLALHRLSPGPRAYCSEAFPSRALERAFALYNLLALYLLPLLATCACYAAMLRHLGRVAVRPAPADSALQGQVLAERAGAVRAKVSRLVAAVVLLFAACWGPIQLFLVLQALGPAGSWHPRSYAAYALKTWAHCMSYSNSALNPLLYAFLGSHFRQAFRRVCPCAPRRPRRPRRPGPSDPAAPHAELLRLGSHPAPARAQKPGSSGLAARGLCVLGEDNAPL
Chain of D(2) dopamine receptor (Homo sapiens) (P14416 whole entry, looked up): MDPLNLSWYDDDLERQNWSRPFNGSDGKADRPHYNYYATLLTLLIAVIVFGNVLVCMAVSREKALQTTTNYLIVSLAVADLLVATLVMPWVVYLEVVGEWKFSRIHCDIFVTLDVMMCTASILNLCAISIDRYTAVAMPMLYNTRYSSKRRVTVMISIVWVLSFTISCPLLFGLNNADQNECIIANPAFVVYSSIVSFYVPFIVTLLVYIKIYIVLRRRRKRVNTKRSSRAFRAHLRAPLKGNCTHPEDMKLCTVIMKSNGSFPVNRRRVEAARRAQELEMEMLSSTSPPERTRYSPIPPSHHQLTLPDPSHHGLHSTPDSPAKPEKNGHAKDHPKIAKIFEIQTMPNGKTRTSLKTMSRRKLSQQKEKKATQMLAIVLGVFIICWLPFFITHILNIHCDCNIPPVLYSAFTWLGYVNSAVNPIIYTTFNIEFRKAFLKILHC
Chain of 5-hydroxytryptamine receptor 2A (Homo sapiens) (P28223 whole entry, looked up): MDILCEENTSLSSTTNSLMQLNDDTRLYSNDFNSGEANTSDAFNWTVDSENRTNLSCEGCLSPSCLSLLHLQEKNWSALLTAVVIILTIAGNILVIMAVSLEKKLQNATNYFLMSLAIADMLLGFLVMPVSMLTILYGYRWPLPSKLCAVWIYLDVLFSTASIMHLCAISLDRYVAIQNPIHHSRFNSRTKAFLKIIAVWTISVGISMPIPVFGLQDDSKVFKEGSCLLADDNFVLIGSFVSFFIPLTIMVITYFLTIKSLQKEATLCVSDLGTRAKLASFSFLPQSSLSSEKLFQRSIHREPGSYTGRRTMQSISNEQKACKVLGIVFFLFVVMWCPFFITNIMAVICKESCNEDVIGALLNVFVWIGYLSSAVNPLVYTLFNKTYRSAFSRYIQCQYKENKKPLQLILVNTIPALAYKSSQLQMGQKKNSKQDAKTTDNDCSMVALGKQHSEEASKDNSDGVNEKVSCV

Clc1cccc(Cl)c1NC1=NCCN1
not listed: [16] | [17] | [18] | [19]
inactive: all other assays above

CC(C)(O)C(=O)O
not listed: [12] | [19]
inactive: all other assays above

CC(CO)c1ccccc1 (stereo not drawn)
not listed: [15] | [19]
inactive: all other assays above

OCCN1CCNCC1
not listed: [16] | [18]
inactive: all other assays above

CCOC(=O)c1cc(=O)c2c(OCC(COc3cccc4oc(C(=O)OCC)cc(=O)c34)OC(=O)[C@@H](N)CCCCN)cccc2o1
not listed: [14]
inactive: all other assays above

CC(C)(C)NC[C@H](O)COc1nsnc1N1CCOCC1
not listed: [12] | [13] | [16] | [17] | [18] | [19]
inactive: all other assays above

Clc1nc2ccccc2s1
not listed: [13]
inactive: all other assays above

CCC(=O)Nc1cccc(N)c1
not listed: [13]
inactive: all other assays above
